Assay results as given in PubChem BioAssay (NCI).
The panel holds about 83,000 compounds, 20% with a hit somewhere; the sample as a whole holds those more often.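 Method: cells in 96-well plates; compound added at one concentration; 48 h incubation; percent growth measured; values under 10 scored active.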 A number with no mark means an inactive call. Activity calls are given as the source filed them.

Experiments:
Assay in all cases: NCI-60 one-dose screen, 48 h (100 = growth as untreated, 0 = no growth, -100 = all killed)
Conditions in all cases: 10 µM
SK-MEL-2 melanoma = system: SK-MEL-2 melanoma
EKVX NSCLC = system: EKVX NSCLC
SN12C renal = system: SN12C renal
UO-31 renal = system: UO-31 renal
TK-10 renal = system: TK-10 renal
ACHN renal = system: ACHN renal
CAKI-1 renal = system: CAKI-1 renal
A498 renal = system: A498 renal
CCRF-CEM leukemia = system: CCRF-CEM leukemia
MOLT-4 leukemia = system: MOLT-4 leukemia

Row | SMILES | growth (SK-MEL-2 melanoma) | growth (EKVX NSCLC) | growth (SN12C renal) | growth (UO-31 renal) | growth (TK-10 renal) | growth (ACHN renal) | growth (CAKI-1 renal) | growth (A498 renal) | growth (CCRF-CEM leukemia) | growth (MOLT-4 leukemia)
1 | Cc1ccc(C(C)C)cc1NC(=O)c1ccccc1N(C)C | 86.8% | 81.1% | 88.1% | 76.4% | 90.2% | 88.4% | 70.6% | 100% | 80.1% | –
2 | Cc1ccc(NC(=O)NCn2c(=O)[nH]c3ccccc3c2=O)cc1 | 93.1% | 87.6% | 68.6% | 44.5% | 72.5% | 35% | 61.4% | 90.4% | 97.5% | –
3 | COc1ccc2[nH]c(O)c(N=NC(=O)COc3ccc(NC(=O)Nc4ccc(Cl)cc4)cc3)c2c1 | -8.16% (active) | 84.8% | 15.9% | 90.3% | 106% | 100% | 99.7% | 135% | 8.83% (active) | –
4 | O=C(c1ccc(-n2c(=O)[nH]c3ccccc3c2=O)cc1)N1CCOCC1 | 102% | 101% | 89.8% | 82.5% | 97.2% | 103% | 89% | 116% | 108% | –
5 | CC[C@@]1(O)C(=O)OCc2c1cc1n(c2=O)Cc2c-1nc1cc(F)c(C)c3c1c2[C@@H](N)CC3 | -29.2% (active) | 15.4% | 1.83% (active) | -82.4% (active) | 6.02% (active) | -57.8% (active) | -22.9% (active) | -89.6% (active) | 13.4% | –
6 | C=CC(=O)Nc1nc(-c2cccc(NS(=O)(=O)c3cccc4c(N(C)C)cccc34)c2)cs1 | -62.7% (active) | 29% | -56.6% (active) | -100% (active) | -76.9% (active) | -79.8% (active) | -87.5% (active) | 25.7% | -32% (active) | –
7 | O=C(CS(=O)(=O)c1oc(-c2ccc(Cl)cc2)nc1S(=O)(=O)c1ccc(Cl)cc1)N1CCOCC1 | 83.9% | 83.5% | 55.3% | -19.9% (active) | 16.5% | -98.2% (active) | 30.9% | 134% | -34.6% (active) | –
8 | Cc1cc2c(c(O)c1Br)-c1ncoc1C(=O)[C@]1(C)CC[C@H](C(C)C)[C@H]21 | 4.52% (active) | 46.7% | 54.5% | 50.3% | 68.8% | 52.2% | 55.4% | 104% | 14.2% | –
9 | COc1ccc(-c2nc(S(=O)(=O)c3ccc(C)cc3)c(S(=O)(=O)CC(=O)N(C)Cc3ccccc3)o2)cc1 | 51.1% | 84.6% | 47.4% | 34.8% | 56% | 6.56% (active) | 42.9% | 132% | -35.9% (active) | –
10 | O=C(Cc1ccc2c(c1)CN(C1CCC(=O)NC1=O)C2=O)NCc1cccc2ccccc12 (centres undefined) | -45.7% (active) | 1.9% (active) | -7.92% (active) | -33.8% (active) | 18% | -19% (active) | 7.68% (active) | -13.2% (active) | 9.65% (active) | -15.2% (active)
11 | CCN1CCN(c2ccc(NC(=O)Nc3ccc(-c4cc(C(=O)NC(C)C)c5ncccc5n4)cc3)cc2C(F)(F)F)CC1 | -71% (active) | -91.5% (active) | -94.3% (active) | -94.5% (active) | -92.7% (active) | -93.1% (active) | -95.2% (active) | -99.1% (active) | -44.5% (active) | –
12 | O=[N+]([O-])c1ccc(-c2nc(-c3ccccc3)c(-c3ccccc3)n2-c2ccc(S(=O)(=O)Nc3ncccn3)cc2)cc1 | 69.4% | 22.8% | 38.9% | 22.1% | 66% | 50.1% | 29% | 79.3% | 20.8% | 26.2%
13 | Nc1cccnc1/C=N/NC(=S)NCCNC(=O)c1ccc(-n2nc(-c3ccccc3O)nc2-c2ccccc2O)cc1 | -4.94% (active) | 2.53% (active) | 5.7% (active) | -3.95% (active) | 12.3% | 2.89% (active) | 4.97% (active) | 73.7% | -6.46% (active) | 11.8%
14 | O=C(COc1ccc(NC(=O)Nc2ccc(Cl)cc2)cc1)N=Nc1c(O)[nH]c2ccc([N+](=O)[O-])cc12 | -15.7% (active) | 88.3% | 32.3% | 77.2% | 101% | 93.4% | 96.3% | 119% | -36.9% (active) | –
